Drawing on PMC12136788, this text covers binding signal for eight molecules.

To fix the notation:
B1: chr1:163295886:163295887:+_ENSG00000143228_ENST00000271452|hu_mus|motif|central (ssRNA)
RNA: GGGAGUUCUACAGUCCGACGAUCGGUUUUUGCCAUCUGCUCCUGUUAAUAAUUUAUUGCGAAUAUGAACCACAAGCUCAGCGGCAUUGUAUCUGGGGAAUGACAAAGUUUCCAUUAUGGGAGUCUCCUCCCUGAGUAUUGUUGCAACAGAGGAUUGAGCAUCA
B2: chr6:29525140:29525141:-_ENSMUSG00000012535_ENSMUST00000012679|mus_hu|FALSE|FALSE (ssRNA)
RNA: GGGAGUUCUACAGUCCGACGAUCGUUAGUUUUGUACAAAUGUUCCCCCAGUCGGUACCAAAAGUUAAAUGAAAUUUCUACUACCUCAUAUUGAGGAUGGCCUGCACAGAUAAGCAGCAGCUCCAGAGUUCGAAGGUCCCCAAGCAACAGAGGAUUGAGCAUCA
B3: chr1:36770067:36770068:+_ENSG00000054118_ENST00000354618|hu_mus|FALSE|FALSE (ssRNA)
RNA: GGGAGUUCUACAGUCCGACGAUCUUAAGAGUCAAAGUUGCCCAAAUUAAAAUCUUUACACUAAUAUUACUAUAUAUCCCCUAAAAAGAAGAAAAAGAAAAAAGGAUUUCUUAAUAAAACUCAGGACAGGAAGAGACUGAAAACCAACAGAGGAUUGAGCAUCA
B4: chr7:155493584:155493585:+_ENSG00000184863_ENST00000401878|hu_mus|FALSE|FALSE (ssRNA)
RNA: GGGAGUUCUACAGUCCGACGAUCAGAAAGUUCCAAAGUUUCUGGAAUGUUCCUUCUCUCUCUAGUUACAUCUGAAAGCCUAAUAAUUGUUCCUUCUUUCCUUUCAGUUUUAAAACGUAAUCGUCCAGAUUCUUCAUCAUCAUCCAACAGAGGAUUGAGCAUCA
B5: chr1:36770067:36770068:+_ENSG00000054118_ENST00000354618|hu_hu|FALSE|FALSE (ssRNA)
RNA: GGGAGUUCUACAGUCCGACGAUCUCUUUCAAGAAUCAAAGUUUCCCAAAUUAAAUGUUUCUAAUAUUACUACAUAUGCCUAAAAAAAGAAAAAAAAAAAAAAAAAGGAGGGGGCUUUUAAAAUCAGGACAGGGGAAAAGAGAUCAACAGAGGAUUGAGCAUCA
B6: chr1:36770067:36770068:+_ENSG00000054118_ENST00000354618|hu_hu|motif|central (ssRNA)
RNA: B5 RNA with U80G, A81G
B7: chr1:201104638:201104639:-_ENSG00000116857_ENST00000367334|hu_hu|FALSE|FALSE (ssRNA)
RNA: GGGAGUUCUACAGUCCGACGAUCAGAGAUCAGAGACCACAUCCCUCUUCCCUAAUCAAAAUAGCCAAGUACAACAUUUCUAAAGUUAGGGAGAAGGAGGAAAAAUGCCACAGGCUUUUAAAGGGAAGACUGGAACCGAGGGAACAACAGAGGAUUGAGCAUCA
B8: chr19:16212804:16212805:+_ENSG00000167460_ENST00000300933|hu_hu|motif|central (ssRNA)
RNA: GGGAGUUCUACAGUCCGACGAUCAGGAAAUAUGCAAAAGAACAUCACAUCAAGGAUCAAUUAAUUACCAUCUAUUAAUUACGGUAUGUGGGUAAUUAUGACUAUUUCCCAAGCAUUCUACGUUGACUGCUUGAGAAGAUGUUUCAACAGAGGAUUGAGCAUCA

Residue numbers refer to the chain shown, from its start. Over roughly 24,000 sequences, “enrichment r” has its median near 0.99; the highest 2% begin near 3.7. For the sample, the highest values were picked, then their nearest neighbours and some sequences at random.

This assay deals with T1, UNK ZnF1-3 (human, UniProt Q9C0B0 31-174).
T1 sequence: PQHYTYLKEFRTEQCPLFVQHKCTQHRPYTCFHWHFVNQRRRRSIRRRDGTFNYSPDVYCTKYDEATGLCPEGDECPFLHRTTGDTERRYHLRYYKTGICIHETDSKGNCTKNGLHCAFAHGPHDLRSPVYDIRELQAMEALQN
The assay is described as follows: nsRBNS (natural sequence RNA bind-n-seq); RBNS binding buffer (assumed for nsRBNS): 25 mM Tris pH 7.5, 150 mM KCl, 3 mM MgCl2, 0.01% Triton X-100, 500 ug/ml BSA, 20 U/ml SUPERase-In, 4 C; UNK is unkempt and MSI1 is Musashi-1; names of the RNAs are library labels; protein concentration not given here; high values mean tight binding.
In turn, B1 came in with a binding signal of 1.12 enrichment R.
With B2 the figure was 0.862 enrichment R; with B3, 2.39 enrichment R.
Regarding B4, the binding signal was determined as 0.81 enrichment R.
Molecule B5 came in with a binding signal of 4.92 enrichment R.
B6: the binding signal came out at 3.96 enrichment R.
In the case of B7, the binding signal is 2.05 enrichment R.
With B8 the figure was 0.67 enrichment R.
